# Many of the other results were omitted from the sample, so hits are more common in it than they were.
# AMA1-RON2 inh – AMA1-RON2 (P. falciparum) interaction inhibition; AlphaScreen AMA1-biotinylated RON2 peptide binding; AID 720542; 360,000 compounds, 0.2% hits; Potency, µM (highest dose often 58.2 µM), for the others: top-dose activity change, negative = inhibition, actives largely listed as inhibitors; active = well fitted inhibition curve with a large enough effect; inconclusive = small, poorly fitted or top-dose-only effect; inactive = no such curve, though single readings can be large or run the other way;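 also: potency is read from the fitted curve at half-maximal effect; 0% = vehicle wells and -100% = peptide control; nearly all actives have a fitted effect of over 45% in size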
#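 AMA1 (3D7) with his tag at 25 nM final met compounds first, then biotinylated RON2 peptide at 25 nM; detection used donor plus acceptor beads, 10 µg/mL apiece, read by AlphaScreen after 30 min at room temperature.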
# Marburg entry inh – blocks Marburg virus binding to or entry into cells; Marburg virus pseudotyped entry inhibition, cell reporter; Potency, µM (doses to about 37.8 µM), without a hit: top-dose activity change, negative = inhibition, usual class: inhibitors; AID 540276; 300,000 compounds, 1.8% hits; calls by dose curve; tested in HEK293 cells; also: potency is read from the fitted curve at half-maximal effect; % is scaled to controls: 0 for no effect and ±100 for the full control effect
# Lassa entry inh – blocks Lassa virus binding to or entry into cells | Lassa virus pseudotype entry inhibition, cell reporter | Potency, µM (top dose mostly 37.9 µM), for inactives: top-dose activity change, negative = inhibition, hits mostly inhibitors | AID 540256 | 300,000 compounds, 1.2% hits; calls by dose curve; tested in HEK293 cells; also: potency is read from the fitted curve at half-maximal effect; % is scaled to controls: 0 for no effect and ±100 for the full control effect; nearly all actives have a fitted effect of over 50% in size
# Shiga inhibitor – Shiga toxin inhibition; Vero cells, Shiga toxin protein synthesis inhibition reporter; inhibition, % at 38.7 µM; 290,000 compounds, 9.2% hits; AID 2315; in the data active = inhibition mostly above about 28%, no sharp cut-off; inactive = mostly below about 43%; also: 0% is about no effect
# CHX counter – affects cycloheximide protein synthesis inhibition readout, counter-screen | cell reporter, cycloheximide protein synthesis inhibition counterscreen | max response, % | 300,000 compounds, 12% hits | AID 2314; in the data active = max response mostly above about 13%, no sharp cut-off; inactive = mostly below about 14%; also: read at 38.3 µM for the half of the compounds with a filed dose; 0% is about no effect
# * marks the source's active call; other numbers are inactive results; ? = inconclusive; / = no result given; [ ] = dose if it differs, or a comment.
SMILES,AMA1-RON2 inh,Marburg entry inh,Lassa entry inh,Shiga inhibitor,CHX counter
CCCCNc1c(CC(C)C)nc2nc(C)cc(C)n12,8%,/,/,/,/
Oc1ccccc1/C=N/NC(=S)NC1CC2CC1C1C=CCC21 (stereo not given),41%,?,?,49*,53*
CCOc1ccc(N2Cc3ncccc3C2=O)cc1,0%,?,?,137*,47*
O=C(Nc1ccc(N2CCCC2)cc1)c1cccc(-c2cc3ccccc3oc2=O)c1,-14%[11.6 µM],?,?,14,8
O=C1CC(c2ccccc2)Oc2ccc(Cl)cc21 (stereo not given),29%,13%,?,/,/
CCN(CC)S(=O)(=O)c1ccc(C)c(NC(=O)COC(=O)CN2C(=O)NC(C)(C)C2=O)c1,-14%,17%,0%,/,/
COc1ccc(C(=O)N[C@H](C(=O)NCCCSc2ccccc2)C(C)C)cc1,-13%,?,?,/,/
O=C(c1cc(=O)[nH]c2ccccc12)N(Cc1nnc(-c2ccccc2Cl)o1)C1CC1,-26%,5%[46.1 µM],-17%,/,/
COc1cc(/C=C(\C#N)c2nc3ccc(C)cc3[nH]2)cc([N+](=O)[O-])c1O,29%,?,7%[46.1 µM],56*,30*
CN1C(=O)CS/C1=N\NC(=O)COc1cccc2cccnc12,9%,6%[46.1 µM],4%,-5,-2
CC(C)/C=C1\CC/C(=C\c2ccc(N(C)C)cc2)C1=O,10%,5%,2%,77*,35*
COc1ccc(/C(O)=C2/C(=O)C(=O)N(CCN3CCOCC3)C2c2ccccn2)cc1OC (stereo not given),0%,?,11%,64*,25*
Cc1ccc(Cl)cc1NC(=O)COc1ccccc1,5%,/,/,30,16*
Cc1ccc(C)c(NC(=O)CN(C)C(=O)COc2cccc3c2OC(C)(C)C3)c1,3%,?,-6%,/,/
c1ccc(C2=NNC(=NC3CC3)SC2)cc1,27%,?,8.2µM*,32,15*
Cc1csc(NC(=O)c2cc3ccccc3o2)n1,-2%,/,/,/,/
Cn1c(=O)c2c(ncn2CC(COCc2ccc(Cl)cc2)OCc2ccc(Cl)cc2)n(C)c1=O (stereo not given),-2%,7.9µM*,?,-22,-2
CCCOc1ccccc1/C=C(\C#N)C(=O)Nc1cccc(C)n1,-7%,4%,4%,29*,14*
CC1(C(=O)Nc2ccc3c(c2)OCCO3)CC1(Cl)Cl (stereo not given),-5%,?,-9%[46.1 µM],42*,23*
COc1ccc(C(=O)Nc2nnc(Cc3ccc(OC)c(OC)c3)s2)c(OC)c1,-9%,?,?,57,13*
CN(C)c1ccc(/C=N/NC(=O)c2cccc(C(=O)N/N=C/c3ccc(N(C)C)cc3)n2)cc1,20%,?,8%,-17,-4
COc1cc(OC)cc(C(=O)NC(=S)NCCc2ccccc2)c1,32%,0%,5%,47,14*
COc1ccc(-n2ncc3c(NCc4cccnc4)ncnc32)cc1,10%,/,/,86*,52*
CC1CN(C(=O)Nc2ccc3c(c2)OCO3)CC(C)O1 (stereo not given),21%,24%,9%,50*,45*
COc1nc(C)ccc1-c1noc(-c2ccncc2)n1,1%,-1%,3%,25,23*
SMILES,AMA1-RON2 inh,Marburg entry inh,Lassa entry inh,Shiga inhibitor,CHX counter
CCC(=O)Nc1nc2ccc3sc(C)nc3c2s1,2%,?,-22%,96*,50*
O=C(Nc1ccc(Cl)cc1)Nc1cccnc1,-3%,3%,22%,55*,37*
N#Cc1cc2c(nc1SCC(=O)Nc1ccc(C(F)(F)F)cc1)C1CCN2CC1,/,?,-2%[46.1 µM],/,/
O=C(Nc1cccc(Cl)c1)Nc1ccc(Cl)cn1,1%,6%,15%,-7,7
C=CCn1c(SCc2csc(C)n2)nc2sc3c(c2c1=O)CCCC3,-28%,?,5µM*,-10,1
O=C(Cc1ccccc1F)Nc1ccc2c(c1)CCC2,-8%,?,-3%,73*,28
COc1ccc(C2CC(c3ccccc3)=NN2c2ccc(S(N)(=O)=O)cc2)cc1OC (stereo not given),34%,?,11µM*,-11,7
O=C(CSCc1ccccc1Cl)N1CCN(c2ccccn2)CC1,3%,5%,-19%,119*,59*
O=C(NCC1CCCO1)c1ccccc1 (stereo not given),3%,?,0%,27,3
COc1ccc(/C=N/n2c(=S)n(C)c3ccccc32)cc1OC,-18%,-26%,-6%,3,6
Cc1nc(C)c(-c2csc(Nc3ccc(S(N)(=O)=O)cc3)n2)s1,0%,?,?,-7,2
C=CCNCC(O)COc1ccc(C(C)=O)cc1OC (stereo not given),4%,0%,-2%,-4,3
c1ccc(NCC2OCc3ccccc3CO2)cc1,16%,1%,?,98*,43*
O=C(Nc1ccc2ncccc2c1)c1ccccc1Cl,5%,/,/,7,-2
CCOc1ccc(N)cc1,-3%,/,/,/,/
Cc1ccc(NC(=O)CCc2c(C)nn(-c3ccc(N4CCOCC4)nn3)c2C)cc1C,8%,5%[46.1 µM],18%[46.1 µM],50*,20*
O=C(CN1CCOCC1)Nc1ccc(OC(F)(F)F)cc1,-2%,/,/,28,21*
COc1ccc(C2=NOC(C)(c3sc(-c4ccc(Cl)cc4)nc3C)C2)cc1 (stereo not given),6%,/,/,/,/
Cc1ccccc1OC(C)C(=O)Nc1ccc2c(c1)OCO2 (stereo not given),-7%,/,/,-19,15
O=C(O)c1ccc2c(c1)C(=O)N(CCC1=CCCCC1)C2=O,2%,-1%,-2%,13,-2
Cc1nc(-c2ccc(F)cc2)c(CC(=O)Nc2ccc(C)c(S(=O)(=O)N3CCOCC3)c2)s1,13%,5µM*,?,-8,2
O=C1NN(c2ccccc2)C(=O)/C1=C/c1cccs1,/,1%,0%,-13,-1
CCCC(=O)Nc1ccc(C(=O)n2ccc(C)n2)cc1,0%,-12%,2%,31,11*
Cc1ccc2c(c1)c1c(c(=O)n(Cc3ccccc3)c(=O)n1CC(=O)NCc1ccccc1Cl)n2C,/,5%[46.1 µM],-5%[46.1 µM],/,/
CC(C)=CCC/C(C)=C/COc1ccc2ccc(=O)oc2c1,31%,/,/,9,8
SMILES,AMA1-RON2 inh,Marburg entry inh,Lassa entry inh,Shiga inhibitor,CHX counter
CCc1c(C)sc2c1CCN(C(=O)Nc1cc(C)ccc1OC)C2c1ccc(F)cc1 (stereo not given),/,/,1%[46.1 µM],/,/
COc1cccc(NC(=O)CC(C)=O)c1,-7%,-6%,4%,-3,7
COC(=O)Nc1nc2ccc(SC(C)C)cc2[nH]1,0%,/,/,/,/
CCN(CC)CCCN1C(=O)C(=O)/C(=C(/O)c2ccc3c(c2)OCCO3)C1c1ccco1 (stereo not given),-6%,?,2%,45,46*
CCc1ccc(C(=O)COC(=O)C(Cc2c[nH]c3ccccc23)NC(=O)c2ccc(Br)cc2)cc1 (stereo not given),/,/,-7%[46.1 µM],/,/
Cc1ccc(C(=O)COC(=O)C2CCC2)cc1,42%,?,-7%[46.1 µM],48*,36*
COc1ccc(C(=O)Nc2ccc(OCC(=O)N3CCOCC3)cc2)c(OC)c1OC,3%,-3%,?,16,21*
CCCCOc1cccc(C(=O)N(Cc2cccs2)c2ccc(OC)cc2)c1,/,?,-11%[46.1 µM],/,/
Cc1cc(C)n2nc(C(=O)NCc3ccco3)cc2n1,-5%,-13%[46.1 µM],-4%[46.1 µM],2,-2
CC1=C(C(=O)Nc2cccnc2)C(c2ccc(F)cc2)n2nc(-c3cccc(C)c3)nc2N1 (stereo not given),/,?,-11%[46.1 µM],/,/

# High-throughput results: PubChem, National Center for Advancing Translational Sciences (NCATS)
